# Unmarked numbers belong to inactive results.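 Rule for the calls: active = AUC reduced over 20% with Padj below 0.05 in at least 2 of 3 replicates; inactive = otherwise.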
# Columns and labels:
# Assay in all cases: growth AUC relative to DMSO control (median of replicates) (fraction); higher = more growth (less inhibition), active = hit call of the paper
# Details in all cases: 20 µM; 24 h
# Akkermansia muciniphila = tested on: Akkermansia muciniphila
# Summary of the method: (§1)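 Hourly OD600 readings over 24 h tracked anaerobic gut bacterial monocultures grown at 37 °C in mGAM from OD600 0.05 with 20 µM compound (1% DMSO). After the minimum OD was set to 0, area under the growth curve was normalised to the plate median of solvent-only wells, or to row and column medians on the industrial chemical plate. Values are medians of three biological replicates grown on separate days.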
# Bacteroides caccae = tested on: Bacteroides caccae
# Summary of the method: as §1
# Bacteroides clarus = tested on: Bacteroides clarus
# Summary of the method: as §1
# Bacteroides dorei = tested on: Bacteroides dorei
# Summary of the method: as §1
# Bacteroides stercoris = tested on: Bacteroides stercoris
# Summary of the method: as §1
# [1] = tested on: Bacteroides thetaiotaomicron
# Summary of the method: as §1
# Bacteroides uniformis = tested on: Bacteroides uniformis
# Summary of the method: as §1
# [2] = tested on: Bifidobacterium longum subsp. longum
# Summary of the method: as §1
# Clostridium difficile = tested on: Clostridium difficile
# Summary of the method: as §1
# Collinsella aerofaciens = tested on: Collinsella aerofaciens
# Summary of the method: as §1
# Coprococcus comes = tested on: Coprococcus comes
# Summary of the method: as §1
# Escherichia coli ED1a = tested on: Escherichia coli ED1a
# Summary of the method: as §1
# Escherichia coli IAI1 = tested on: Escherichia coli IAI1
# Summary of the method: as §1
# Eubacterium rectale = tested on: Eubacterium rectale
# Summary of the method: as §1
# [3] = tested on: Fusobacterium nucleatum subsp. animalis
# Summary of the method: as §1
# Lactobacillus gasseri = tested on: Lactobacillus gasseri
# Summary of the method: as §1
# Lactobacillus paracasei = tested on: Lactobacillus paracasei
# Summary of the method: as §1
# Odoribacter splanchnicus = tested on: Odoribacter splanchnicus
# Summary of the method: as §1
# [4] = tested on: Parabacteroides distasonis
# Summary of the method: as §1
# Parabacteroides merdae = tested on: Parabacteroides merdae
# Summary of the method: as §1
SMILES,growth AUC (Akkermansia muciniphila),growth AUC (Bacteroides caccae),growth AUC (Bacteroides clarus),growth AUC (Bacteroides dorei),growth AUC (Bacteroides stercoris),growth AUC [1],growth AUC (Bacteroides uniformis),growth AUC [2],growth AUC (Clostridium difficile),growth AUC (Collinsella aerofaciens),growth AUC (Coprococcus comes),growth AUC (Escherichia coli ED1a),growth AUC (Escherichia coli IAI1),growth AUC (Eubacterium rectale),growth AUC [3],growth AUC (Lactobacillus gasseri),growth AUC (Lactobacillus paracasei),growth AUC (Odoribacter splanchnicus),growth AUC [4],growth AUC (Parabacteroides merdae)
C=CCC1=C(C)C(OC(=O)C2C(C=C(C)C)C2(C)C)CC1=O (mixture of isomers),1.05,0.96,1.04,0.962,0.924,0.972,0.936,0.96,0.962,0.941,0.963,0.968,1.01,1.09,1.01,0.818,0.943,1.01,0.771,0.955
COP(=S)(NC(C)C)Oc1ccccc1C(=O)OC(C)C (stereo not given),1.07,0.991,0.93,0.942,1.04,0.907,0.872,1.02,1.01,1.01,1.03,1.02,0.988,0.92,1.08,0.984,0.962,1.07,0.53 (active),0.931
Cn1cc(-c2ccccc2)c(=O)c(-c2cccc(C(F)(F)F)c2)c1,0.9,0.923,0.999,1.01,1.06,0.967,0.977,1.04,0.994,0.939,1.02,0.978,0.968,0.998,0.907,0.963,0.983,0.974,0.999,0.943
O=C(NCCc1ncc(C(F)(F)F)cc1Cl)c1ccccc1C(F)(F)F,0.849,0.978,1.01,1,0.951,0.973,0.987,0.974,0.996,1,1,1.01,0.988,0.964,0.875,0.999,1.01,0.985,0.96,0.996
O=C1C=CC(=O)C=C1,0.97,0.991,0.992,1.01,1.02,1.01,1,1.01,0.997,0.992,1.02,1.01,1.01,0.986,0.983,1.04,1,0.975,1.03,1.01
CCCCc1c(C)nc(N(C)C)[nH]c1=O,0.964,1.01,0.966,0.984,1.03,0.989,0.982,0.998,0.997,1.05,1,0.976,0.913,0.825,1.09,1,0.896,1.05,1.03,1.01
CCOP(=S)(NC(C)CC)Oc1cc(C)ccc1[N+](=O)[O-] (stereo not given),0.974,0.947,0.946,1.01,0.865,0.955,0.917,0.965,1.03,0.985,0.967,0.97,0.964,0.919,0.865,0.974,0.984,0.904,0.733 (active),0.967
CCOP(=O)(SC(C)CC)SC(C)CC (stereo not given),0.94,1.01,0.962,1.02,0.949,0.993,0.981,0.97,0.982,0.933,1.01,1.01,0.987,1.1,0.983,1.04,0.989,0.933,0.95,0.975

# Source: the supplement of paper PMC12669032
